In the library only some 10% were active in any assay of this set; here they are far more common.
Luc counter – Counterscreen for Luciferase (Kinase-Glo TM) Inhibition; hit rate 0.28% among 200,000; Luciferin 4-monooxygenase (Photuris pensylvanica), Q27757; AID 1379, 2008; Kinase-Glo luciferase, ATP luminescence, 8 min; Potency, µM (doses to about 38.3 µM), inactives show at the highest dose activity change, negative = inhibition, hits mostly inhibitors; active = well fitted inhibition curve with a large enough effect; inconclusive = small, poorly fitted or top-dose-only effect; note: potency is the fitted concentration of half-maximal effect; nearly all actives have a fitted effect of over 60% in size
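Kinase-Glo luciferase light output from ATP and luciferin was measured with 10 uM ATP, within the enzyme's linear range. Buffer: 50 mM imidazole pH 7.2, 50 mM KCl, 7 mM MgCl2, 0.01% Tween 20, 0.05% BSA; luminescence read after 8 min at ambient temperature.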
IMPase cell inh – qHTS Assay for Identifying the Cell-Membrane Permeable IMPase Inhibitors; 120,000 tested, under 10 active; inhibition (IP1 accumulation), % at 46.1 µM; CHO-M1 cells, IP1 accumulation, HTRF TR-FRET ratio; Inositol monophosphatase 1 (Rattus norvegicus), P97697; active = well fitted curve in the direction sought with a large enough effect in the signal ratio, not every such curve was filed as active; inconclusive = small, poorly fitted or top-dose-only effect, or a change in a side signal; inactive = no such curve, though single readings can be large or run the other way; the % refers to the signal ratio;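 note: cells stimulated with carbachol in lithium chloride buffer; plate controls were DMSO basal wells for no effect and reference inhibitor wells for full effect; higher means more IMPase inhibition seen as more IP1 and lower FRET ratio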
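CHO-M1, 2000 cells/well, cultured 16–30 h; cpd up to 46 uM; carbachol (50 uM solution, stimulation buffer w/ 50 mM LiCl, pH 7.4), 30 min 37C; IP-One TR-FRET, 10 min RT; Ex 320/Em 665, 620; Hill-fit AC50.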
Lamin A splicing – qHTS Assay for Modulators of Lamin A Splicing | Potency, µM (doses to about 46.1 µM), for inactives: at the top dose ratio change, negative = inhibition, most hits filed as inhibitors | hit rate 0.01% among 200,000 | HeLa LMNA splicing GFP/RFP minigene ratio, 48 h | AID 1487, 2009; active = well fitted inhibition curve with a large enough effect in the signal ratio, with a control signal flat, not every such curve was filed as active; inconclusive = small, poorly fitted or top-dose-only effect, or effect the other way, or a change in a side signal; the % refers to the signal ratio; note: potency is the fitted concentration of half-maximal effect
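Read-out is the ratio of GFP to DsRed2 object intensity, acquired by 488 nm laser-scanning cytometry on HeLa lamin A-EGFP minigene reporter cells. Compound incubation 48 hrs at 37 °C in Opti-MEM with 2% FBS; DMSO 0.5% final.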
HPGD inh – qHTS Assay for Inhibitors of HPGD (15-Hydroxyprostaglandin Dehydrogenase); 15-hydroxyprostaglandin dehydrogenase [NAD(+)] (Homo sapiens), P15428; Potency, µM, for the others: top-dose activity change, negative = inhibition, most hits filed as inhibitors; AID 894, 2007; purified HPGD, NADH fluorescence kinetic, PGE2 substrate; hit rate 4.3% among 150,000; note: potency is the fitted concentration of half-maximal effect
Target sequence (P15428 whole entry, looked up): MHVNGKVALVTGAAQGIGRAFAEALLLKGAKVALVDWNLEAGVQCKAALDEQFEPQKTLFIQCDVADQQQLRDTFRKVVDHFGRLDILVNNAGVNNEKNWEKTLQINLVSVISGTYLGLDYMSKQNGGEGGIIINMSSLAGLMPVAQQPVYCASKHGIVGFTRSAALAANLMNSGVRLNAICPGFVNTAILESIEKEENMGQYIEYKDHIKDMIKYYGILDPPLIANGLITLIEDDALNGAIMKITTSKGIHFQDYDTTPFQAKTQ
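NADH formation kinetics: reaction with 30 uM PGE2 and 1 mM NAD+ (final), 20 nM enzyme, Tris-HCl pH 8 with Tween 20, after 15 min compound preincubation at room temperature. Fluorescence change, last versus first of five reads.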
PNC assembly inh – High Content Assay for Compounds that inhibit the Assembly of the Perinucleolar Compartment; activity change (PNC), negative = inhibition, % at 10 µM; hit rate 3.1% among 140,000; PC3M PTB-GFP, PNC prevalence imaging, 16 h; stronger effect = lower value; AID 2417, 2010;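 active = readout at or below -70, meaning at least 70% loss of cells showing the perinucleolar compartment, a nuclear body marking cancer cells; inconclusive = readout between -30 and a set limit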;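 note: plate controls were DMSO wells for no effect and camptothecin positive control wells for full effect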
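Read-out is percentage of cells bearing a perinucleolar compartment, from automated 20x imaging of fixed, Hoechst-stained PC3M PTB-GFP cells. Cells were seeded 4 h, then exposed 16 h to compound (23 nl of library stock) in duplicate plates.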
ALDH1A1 block – qHTS Assay for Inhibitors of Aldehyde Dehydrogenase 1 (ALDH1A1). AID 1030, 2008. Aldehyde dehydrogenase 1A1 (Homo sapiens), P00352. Potency, µM (top dose mostly 75.3 µM), for the others: at the top dose activity, negative = inhibition, hits mostly inhibitors. hit rate 7.3% among 220,000. Purified ALDH1A1, NADH fluorescence, propionaldehyde substrate;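 note: potency is the fitted concentration of half-maximal effect; plate controls were no enzyme wells and a reference inhibitor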
Target sequence (P00352 whole entry, looked up): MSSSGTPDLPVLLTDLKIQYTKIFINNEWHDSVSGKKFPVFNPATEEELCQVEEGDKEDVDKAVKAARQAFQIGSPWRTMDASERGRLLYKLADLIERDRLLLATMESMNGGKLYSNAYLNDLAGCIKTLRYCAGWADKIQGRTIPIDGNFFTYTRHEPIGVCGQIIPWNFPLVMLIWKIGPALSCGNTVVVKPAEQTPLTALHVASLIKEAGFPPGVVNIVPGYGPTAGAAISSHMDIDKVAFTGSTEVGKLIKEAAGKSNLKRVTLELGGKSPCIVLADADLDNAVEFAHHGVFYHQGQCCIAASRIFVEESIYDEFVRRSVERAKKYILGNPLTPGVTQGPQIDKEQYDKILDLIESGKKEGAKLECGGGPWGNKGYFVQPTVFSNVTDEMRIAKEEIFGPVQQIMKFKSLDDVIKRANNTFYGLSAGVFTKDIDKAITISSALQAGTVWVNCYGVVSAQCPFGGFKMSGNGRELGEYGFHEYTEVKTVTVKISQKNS
* marks the source's active call; other numbers are inactive results; ? = inconclusive; . = not tested or not shown; [ ] = remark or other dose. Unless noted, calls come from the whole dose curve; as a rule, active = well fitted inhibition curve with a large enough effect (not every such curve was filed as active); inconclusive = small, poorly fitted or top-dose-only effect, or another doubt; inactive = no such curve, though single readings can be large or run the other way. Unless noted, % is set by controls: 0 for no effect and ±100 for the full control effect.

SMILES	Luc counter	IMPase cell inh	Lamin A splicing	HPGD inh	PNC assembly inh	ALDH1A1 block
O/N=C(\c1ccc(Cl)cc1)c1cc2ccccc2o1	2%	20	?	25µM*	?	6%
C=C(N(C)C)[C@]1(C)C[C@H]1[C@H](NC(=O)CNC(=O)OCc1ccccc1)c1ccccc1	-4%	.	.	-2%	.	-4%
CN(C)S(=O)(=O)c1ccc(C(=O)Nc2ccc(CCC(=O)N3CCCC3)cc2)cc1	4%	5	-9%	16µM*	?	22µM*
O=C1c2cccnc2C(Nc2ccccc2)N1Cc1ccco1 (centres undefined)	0%	9	10%	?	49	22µM*
CSc1ccc(C(=O)C2CCCN(C(=O)c3ccsc3)C2)cc1 (centres undefined)	-5%	.	.	.	.	5µM*
COc1ccc(-c2nc3cc(NC(=O)Cc4ccc(Cl)cc4)ccc3o2)cc1OC	.	-12	.	.	.	.
O=C(Nc1nnc(SCC(=O)N2CCCCC2)s1)C1CCCCC1	1%	4	-8%	14µM*	-27	?
O=C(c1ccccc1)c1sc(N2CCCCCC2)nc1-c1ccccc1	5%	3	13%	-16%	-17	?
Cn1c(C(=O)NCC2CCCO2)cc2oc3ccccc3c21 (centres undefined)	-5%	-2	?	1.4µM*	-6	-7%
COc1ccc(CCNC(=O)CSc2nc3[nH]ncc3c(=O)n2-c2ccccc2Br)cc1OC	0%	.	1%[9.22 µM]	.	.	22µM*
CCOc1ccccc1Nc1ccnc2cc(Cl)ccc12	5%	.	-14%[46 µM]	.	.	-4%
Cc1ccc2c(CN3CCN(Cc4ccc5c(c4)OCO5)CC3)cc(=O)oc2c1C	-1%	-3	-7%	-18%	?	25µM*
COc1ccc(NC(=S)N(CCc2nc3cc(C)c(C)cc3[nH]2)Cc2cccnc2)cc1	1%	11	3%	-14%	13	13µM*
COC(=O)C1=C(C(=O)OC)[C@@H]2N(C)c3ccccc3[C@@]23C[C@@H](CO)N(C(=O)c2cc(C)oc2C)C3=N1	-6%[7.66 µM]	.	-7%[9.22 µM]	-15%	.	7%[13.5 µM]
Cc1ccccc1OCC(=O)Nc1ccc(OCc2cc(=O)n3ccccc3n2)cc1	.	.	-7%[46 µM]	.	.	.
CC1(C)Cc2c(sc3nnn(Cc4ccccc4)c(=O)c23)CO1	-6%	.	?	32µM*	14	?
O=C(CN1CCC(c2nc3ccccc3s2)CC1)N1CCCCC1	2%	.	.	.	.	?
COc1cc(NC(=O)C(=O)NNC(=O)C2CCCCC2)c(OC)cc1Cl	-3%	.	?	-16%	-95*	3%
Fc1ccc(C(c2nnc(-c3ccccc3)o2)N2CCN(c3ccccc3)CC2)c(Cl)c1 (centres undefined)	.	.	-18%[46 µM]	.	.	.
CCN(CC)c1ccc(/C=N/Nc2cccc(C)c2)c(O)c1	3%	2	8%	22µM*	?	10µM*
CCc1ccc(N2CC(C(=O)OCC(=O)NC3CCS(=O)(=O)C3)CC2=O)cc1 (centres undefined)	-2%	-3	-3%	-20%	-100*	-2%
CCN(CC(=O)Nc1cc(C)nn1-c1nc(C)cc(C)n1)Cc1ccccc1	-1%	2	-18%	0%	17	20µM*
CC(C)(C)OC(=O)N1CCC(N2CCN(Cc3ccccc3)C(=O)C2=O)CC1	.	.	8%[46 µM]	.	.	.
CC1(C)O[C@H]2O[C@@H]([C@H](O)CON3C(=O)c4ccccc4C3=O)[C@H](O)[C@H]2O1	.	.	.	.	.	24%[13.5 µM]
Oc1ccc(CN2CCCc3ccccc32)c2cccnc12	-2%	14	?	-9%	?	10µM*
SMILES	Luc counter	IMPase cell inh	Lamin A splicing	HPGD inh	PNC assembly inh	ALDH1A1 block
CC1(C)Cc2nc3sc4c(=O)n(CC(=O)NCc5ccco5)cnc4c3cc2CO1	1%	3	-18%	?	1	22µM*
O=C(Nc1ccc2nc(SCC(=O)N3CCCc4ccccc43)sc2c1)c1cccc(Cl)c1	.	.	-5%[46 µM]	.	.	.
CS(=O)(=O)N(CC(=O)O)Cc1ccccc1	3%[7.66 µM]	.	.	-7%	.	-6%[13.5 µM]
COc1cc(NC(=O)Cn2nc(C(F)(F)F)c3c2CCCC3)c(OC)cc1Cl	.	7	.	.	.	.
CCN1CCCC1CNC(=O)c1csc2c1CCCC2 (centres undefined)	4%	3[1.84 µM]	-11%	-4%	-85*	0%
Fc1ccc(Nc2nc(-c3ccncc3)cs2)cc1	0%	.	?	.	.	12%
COC(=O)C1=C(C(=O)OC)[C@@H]2N(Cc3ccccc3)c3ccccc3[C@@]23C[C@@H](C(=O)OC)N(C(=O)c2ccco2)C3=N1	1%[7.66 µM]	.	11%[9.22 µM]	-10%	.	-1%[13.5 µM]
CCn1c(C)c(C(C)=O)c(N2CCN(C(c3ccccc3)c3ccccc3)CC2)nc1=S	-2%	.	.	.	.	14µM*
O=P1(O)Oc2c(c(-c3ccccc3)cc3ccc4ccccc4c23)-c2c(-c3ccccc3)cc3ccc4ccccc4c3c2O1	-1%	.	.	-23%	.	-1%
COc1cccc([C@@H]2Oc3ccc(Br)cc3C[C@H]2O)c1	1%	.	.	-27%	.	6%
O=C1c2cccc3c([N+](=O)[O-])ccc(c23)C(=O)N1c1ccccn1	-6%	?	-27%	28µM*	-105*	5%
Cc1cc(C)n(CCOc2ccc(Cl)cc2Cl)n1	-1%	-7	5%	32µM*	?	-2%
Cn1c(SCc2ccccc2Cl)nc2c([nH]c3ccccc32)c1=O	.	.	0%[46 µM]	.	.	.
Cc1onc(-c2ccccc2)c1C(=O)NC(=S)NNC(=O)c1ccccc1O	-1%	.	?	-7%	-95*	0%
Nc1ncnc2c1ncn2[C@H]1O[C@@H](CSCC[C@@H](N)C(=O)O)[C@H](O)[C@@H]1O	.	.	.	.	.	-3%
Cc1cc(C(=O)COc2ccc([N+](=O)[O-])cc2)c(C)n1C1CC1	.	.	0%[46 µM]	.	.	11µM*
CC12CCC(c3n[nH]c(=S)nc31)C2(C)C (centres undefined)	2%	.	1%	?	-113*	20µM*
Cc1cc(C(=O)CSc2nncs2)c(C)n1Cc1ccco1	2%	.	.	.	.	?
O=C(CCCOc1ccc(Cl)cc1Cl)NCc1ccncc1	-3%	.	-4%[46 µM]	.	.	20µM*
CCCCSCCCNC(=O)c1cc(-c2cccnc2)nc2ccc(S(=O)(=O)N3CCC(C)CC3)cc12	.	.	7%[46 µM]	.	.	.

Screening results deposited in PubChem by National Center for Advancing Translational Sciences (NCATS).
